In publication PMC4552634, “A New Set of Chemical Starting Points with Plasmodium falciparum Transmission-Blocking Potential for Antimalarial Drug Discovery” (PLoS ONE, 2015):
Read-outs that look alike come from different tables or passages of the source. The campaign covered roughly 13,000 compounds. About 3,200 (25%) showed an effect of 50% or more. The list shows a part of the results.

Test system: P. falciparum stage V gametocytes
Design: BacTiter-Glo ATP luminescence viability of purified stage V gametocytes in 384-well plates, per cent inhibition versus DMSO
Conditions: 48 h, 5 µM, inhibitor

Compound: CCOC(=O)NC1=NC(C)(C)N(OCCCOc2cc(Cl)c(Cl)cc2Cl)C(NC(=O)OCC)=N1 [TCMDC-131743]
- % Inhibition: 1.787%

Compound: O=C(/C=C/c1ccc(Cl)c(Cl)c1)NCCCCCCN1CCCN(C(=O)Nc2ccc(Cl)c(Cl)c2)CC1 [TCMDC-135933]
- % Inhibition: 52.33%

Compound: CCN(CC)Cc1ccc(OC)c(-c2cc3c(-c4ccc(C(=O)O)c(C(C)C)c4)ccnc3[nH]2)c1 [TCMDC-135051]
- % Inhibition: 59.03%

Compound: CN(C)CCCNc1ncnc2c1[nH]c1ccc(Br)cc12 [TCMDC-124583]
- % Inhibition: -18.04%

Compound: Cc1cc(OCC2CCN(c3ncc(C(=O)Nc4ccccc4)cc3Cl)CC2)ccc1F [TCMDC-134033]
- % Inhibition: -3.032%

Compound: Nc1nc2c(c(=O)[nH]1)CN(S(=O)(=O)c1ccc(C(=O)N[C@@H](CCC(=O)O)C(=O)O)cc1)CC2 [TCMDC-137681]
- % Inhibition: -6.076%

Compound: Cc1cc2c3c(N)nc(N)nc3ccc2n1C(C)C [TCMDC-137864]
- % Inhibition: -11.65%

Compound: Cc1cccc(CN2CCCN(Cc3ccc(C(=O)Nc4ccc(C)c(F)c4)cc3)CC2)c1 [TCMDC-136396]
- % Inhibition: -4.425%

Compound: Cc1ccnc(NC(c2ccc(Cl)c([N+](=O)[O-])c2)c2ccc3cccnc3c2O)c1 (stereo not drawn) [TCMDC-123691]
- % Inhibition: 121%

Compound: NC(=O)C1Cc2ccccc2CN1CC(=O)Nc1ccccc1Sc1ccccc1 (stereo not drawn) [TCMDC-124863]
- % Inhibition: 48.06%

Compound: Cc1ccnc(NC(c2cccc(OCc3ccccc3)c2)c2ccc3cccnc3c2O)c1 (stereo not drawn) [TCMDC-125558]
- % Inhibition: 93.78%

Compound: CCOC(=O)c1cn(CC)c2cc(OCc3ccccc3)ccc2c1=O [TCMDC-141680]
- % Inhibition: 0.3884%

Compound: Cc1cc(OCCCNc2nc(NCCc3ccc(O)cc3)nc(N3CCNCC3)n2)c(Cl)c(C)c1Cl [TCMDC-134048]
- % Inhibition: -28.15%

Compound: COc1cccc(Nc2nnc(SCC(=O)NNC(=O)c3ccccn3)s2)c1 [TCMDC-124565]
- % Inhibition: 57.52%

Compound: CC(Cc1ccc(OCc2ccccc2)cc1)Nc1nc2ccccc2c(=O)[nH]1 (stereo not drawn) [TCMDC-131532]
- % Inhibition: -11.7%

Compound: Cc1ccc(C(C(=O)Nc2ccc(N3CCNCC3)c(Cl)c2)c2ccccc2)cc1 (stereo not drawn) [TCMDC-134292]
- % Inhibition: 32.74%

Compound: CC(C)CCNCc1ccc(OCc2cccc(C(=O)Nc3ccccc3)c2)c(I)c1 [TCMDC-137174]
- % Inhibition: 28.8%

Compound: N#Cc1ccc(CCNc2nccc(-c3cccc(CN4CCNCC4)c3)n2)cc1 [TCMDC-134845]
- % Inhibition: 38.8%

Compound: CC(Nc1cc(-c2ccccn2)nc(-c2ccccn2)n1)c1ccccc1 (stereo not drawn) [TCMDC-125420]
- % Inhibition: 24.2%

Compound: O=C(Nc1cc(Cl)ccc1O)c1ccc(Oc2ccc(C(=O)Nc3cc(Cl)ccc3O)cc2)cc1 [TCMDC-124084]
- % Inhibition: -31.23%

Compound: COc1ccc2nc3cc(Cl)ccc3c(Nc3ccc(Sc4ccc(Nc5c6ccc(Cl)cc6nc6ccc(OC)cc56)cc4)cc3)c2c1.Cl [TCMDC-137673]
- % Inhibition: -84.83%

Compound: O=C(CCc1cccnc1)Nc1cccc(-c2ccc(-c3nc4cc(C(F)(F)F)ccc4[nH]3)s2)c1 [TCMDC-132147]
- % Inhibition: 0.1764%

Compound: Cc1ccc(S(=O)(=O)NC2=NC(C)(C)N(OCc3ccc(Cl)c(Cl)c3)C(N)=N2)cc1 [TCMDC-131711]
- % Inhibition: 22.12%

Compound: CC(C)(C)c1ccc(CNC(=O)c2cc(CNC3CCC(N)CC3)ccc2O)cc1 (stereo not drawn) [TCMDC-140776]
- % Inhibition: 87.73%

Compound: Cn1ccc2c3c(N)nc(N)nc3ccc21 [TCMDC-139863]
- % Inhibition: 5.526%

Compound: CN1CCN(CCCN(Cc2cccc(-c3cccc(CNC4CCCC4)c3)c2)C(=O)CCC2CCCC2)CC1 [TCMDC-140555]
- % Inhibition: 119.1%

Compound: CCS[C@@H]1O[C@H](COC(=O)c2ccccc2)[C@H](OC(=O)c2ccccc2)[C@H](OC(=O)c2ccccc2)[C@H]1OC(=O)c1ccccc1 [TCMDC-137162]
- % Inhibition: 42.17%

Compound: NC1CCN(c2nc(NCCc3ccc(O)cc3)nc(NCc3ccccc3-c3ccccc3)n2)CC1 [TCMDC-133441]
- % Inhibition: 29.52%

Compound: COc1cc(C(=O)NC2CCN(Cc3ccccc3)CC2)ccc1-c1nc2c(Cl)cc(C(F)(F)F)cc2[nH]1 [TCMDC-140085]
- % Inhibition: -15.98%

Compound: CCCCN1CCN(Cc2cccc(NC(=O)c3ccc(Cl)c(Cl)c3)c2)CC1 [TCMDC-134615]
- % Inhibition: -27.06%

Compound: CNCCNCc1cccc(-c2ccc(-c3nc4ccc(C(F)(F)F)cc4[nH]3)cc2)c1 [TCMDC-132834]
- % Inhibition: 79.7%

Compound: O=C(Nc1ccc(Cl)cc1)c1ccc(CN2CCCN(Cc3cccc(Cl)c3)CC2)cc1 [TCMDC-136405]
- % Inhibition: 70.05%

Compound: CC(C)(C)OC(=O)N1CCC(C2CCN(C(=O)OC(C)(C)C)CC2)CC1 [TCMDC-132002]
- % Inhibition: 7.482%

Compound: CC(Cc1ccc(OCCCCOc2ccccc2)cc1)NCCc1ccccc1Cl (stereo not drawn) [TCMDC-140019]
- % Inhibition: 97.11%

Compound: COc1ccc2nccc([C@@H](O)CN3CCC(NC(=O)c4cc5c(F)cc(F)cc5[nH]4)CC3)c2c1 [TCMDC-140781]
- % Inhibition: -8.295%

Compound: CN(C)C(=O)CCCn1c(CNCCCNc2cc(=O)c3ccccc3[nH]2)cc2c(Cl)cc(Cl)cc21 [TCMDC-140466]
- % Inhibition: -27.37%

Compound: COc1c(C2CCN(CCCCNC(=O)c3ccc(-c4ccc(Cl)cc4)c(OCCN(C)C)c3)CC2)ccc2c1CCCC2 [TCMDC-134371]
- % Inhibition: 101.9%

Compound: COc1ccc(Cc2c(C)nc3nc(N)nc(N)c3c2C)cc1 [TCMDC-137660]
- % Inhibition: 3.866%

Compound: c1ccc2[nH]c(-c3ccc(-c4ccc(CN5CCCCC5)cc4)s3)nc2c1 [TCMDC-136768]
- % Inhibition: 35.93%

Compound: CC(C)(C)c1ccc(CN2CCC(CNC(=O)c3cc(-c4ccccc4)nc4ccccc34)CC2)cc1 [TCMDC-139154]
- % Inhibition: 75.79%

Compound: CCNC(C)(C)CN(Cc1ccc(-c2ccc(C(F)(F)F)cc2)cc1)C(=O)Cn1c(CCc2cccc(F)c2F)nc(=O)c2ccccc21 [TCMDC-141047]
- % Inhibition: 102.8%

Compound: CN(C(=O)Nc1ccc(F)cc1)C1CCN(CCCCCNC(=O)/C=C/c2ccc(Cl)c(Cl)c2)CC1 [TCMDC-139492]
- % Inhibition: -6.373%

Compound: O=C(C=Cc1ccc(Br)cc1)NC1CCC(CN2CCC(c3c[nH]c4ccccc34)CC2)CC1 (stereo not drawn) [TCMDC-139948]
- % Inhibition: 31.75%

Compound: Nc1nccc2ccc(-c3ccncc3)cc12 [TCMDC-138929]
- % Inhibition: 32.25%

Compound: COc1ccc(CNC2Cc3ccccc3C2)cc1-c1ccc(S(=O)(=O)NCCN2CCCC2)c(F)c1 [TCMDC-132266]
- % Inhibition: 84.74%

Compound: Cc1cc2nc(-c3ccc(/C=C/C(=O)NCc4ccc(Cl)c(Cl)c4)cc3)[nH]c2cc1C [TCMDC-140437]
- % Inhibition: 1.168%

Compound: Cc1cccc2[nH]cc(C3CCN(CC4CCC(NC(=O)/C=C/c5ccc(Cl)c(Cl)c5)CC4)CC3)c12 (stereo not drawn) [TCMDC-140137]
- % Inhibition: 108%

Compound: O=C(c1cc(-c2ccccc2)n[nH]1)N1CCN(S(=O)(=O)c2ccc(Cl)s2)CC1 [TCMDC-124697]
- % Inhibition: 44.38%

Compound: CC(C)c1ccc(CN2CCC(CNC(=O)c3cc(-c4cccc(Cl)c4)cs3)C2)cc1 (stereo not drawn) [TCMDC-134438]
- % Inhibition: 95.05%

Compound: COc1ccc(C(=O)Cn2nc(-c3ccc(Cl)cc3)ccc2=O)c(OC)c1 [TCMDC-135946]
- % Inhibition: -6.888%

Compound: C=C[C@H]1CN2CC[C@H]1C[C@H]2[C@H](O)c1ccnc2ccc(OC)cc12 [TCMDC-125479]
- % Inhibition (% Inhibition): -1.021%

Compound: CCOC(=O)NC1=NC(C)(C)N(OCc2ccc(Cl)c(Cl)c2)C(NC(=O)OCC)=N1 [TCMDC-131729]
- % Inhibition: 1.326%

Compound: CCCCOc1ccc(-n2c(Nc3ccccc3)nc3cc(S(N)(=O)=O)ccc32)cc1 [TCMDC-135489]
- % Inhibition: -3.968%

Compound: O=C(NC(c1ccccc1)c1ccccc1)C(c1cc2ccccc2o1)N1CCN(C(c2ccccc2)c2ccccc2)CC1 (stereo not drawn) [TCMDC-141009]
- % Inhibition: -31.77%

Compound: Cc1ccc(NC(=O)c2ccc(CN3CCCN(CC4CCCCC4)CC3)cc2)cc1F [TCMDC-136393]
- % Inhibition: -36.95%

Compound: O=C(C=Cc1ccc(Cl)c(Cl)c1)NCCCCCN1CCC(CCNS(=O)(=O)c2ccc(Br)cc2)CC1 [TCMDC-139586]
- % Inhibition: 95.36%

Compound: COc1ccccc1C(=O)Nc1ccc(Nc2nc(C)cc(N3CCOCC3)n2)cc1 [TCMDC-124706]
- % Inhibition: 21.35%

Compound: O=C(N[C@@H](CC1CCCCC1)C(=O)NCCN1CCOCC1)c1ccc(O)c(-c2ccc(Cl)c(Cl)c2)c1 [TCMDC-140854]
- % Inhibition: 37.92%

Compound: COc1ccc(NC(=O)CCNc2cc(C)nc(NCc3cccc(C)c3)n2)cc1 [TCMDC-134883]
- % Inhibition: 59.29%

Compound: Cc1ccc(F)cc1S(=O)(=O)NCC(C)c1ccc(NC(=O)Nc2cccc(F)c2)cc1 (stereo not drawn) [TCMDC-136380]
- % Inhibition: -32.92%

Compound: CCOC(=O)c1cccc(N/C(N)=N/c2nc(C)cc(NCCc3ccccc3)n2)c1 [TCMDC-138372]
- % Inhibition: 76.13%

Compound: CCCCC(=O)N(CCOC)Cc1ccc(-c2ccc(CNCCC)cn2)cc1 [TCMDC-141536]
- % Inhibition: 72.35%

Compound: COc1ccc(CN2CCCC(OC(c3ccc(F)cc3)c3ccc(F)cc3)C2)c(O)c1 (stereo not drawn) [TCMDC-136166]
- % Inhibition: 23.2%

Compound: CN1CCCc2cc(NC(=O)c3cc(-c4ccc(Cl)cc4)cs3)ccc2C1 [TCMDC-134050]
- % Inhibition: 7.243%

Compound: C=C[C@H]1CN2CC[C@H]1C[C@@H]2[C@@H](O)c1ccnc2ccccc12 [TCMDC-123933]
- % Inhibition: 7.627%

Compound: c1ccc(C2=NN=C(c3ccccn3)C3C4CC(C23)C2C3CC(c5ccccc53)C42)nc1 (stereo not drawn) [TCMDC-138248]
- % Inhibition: -12.71%
